# High-throughput results: PubChem, National Center for Advancing Translational Sciences (NCATS)
# Shown is part of a subset that was picked to be rich in hits.
# LmPK inhibitor: qHTS Assay for Inhibitors of Leishmania Mexicana Pyruvate Kinase (LmPK); 0.37% of 290,000 active; purified LmPK, Kinase-Glo ATP luminescence, 1 h; Potency, µM (highest dose often 57.5 µM), most hits filed as inhibitors; AID 1721, 2009; Q27686
#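 ATP generated from ADP (0.1 mM) and PEP (0.5 mM) by 0.1 nM LmPK over 1 h at room temperature (pH 7.2 imidazole buffer) was detected by coupled luciferase luminescence. Values were normalized to uninhibited and no-enzyme wells.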
# CHX counter: Cycloheximide Counterscreen for Small Molecule Inhibitors of Shiga Toxin; max response, %; 12% of 300,000 active; cell reporter, cycloheximide protein synthesis inhibition counterscreen; AID 2314, 2010; in the data active means max response mostly above about 13%, no sharp cut-off; inactive means mostly below about 14%; further: read at 38.3 µM for the half of the compounds with a filed dose
# Sm TGR block: qHTS Assay for the Inhibitors of Schistosoma Mansoni Peroxiredoxins | 3% of 360,000 active | Potency, µM (series often up to 114 µM), most hits filed as inhibitors | Schistosoma mansoni thioredoxin glutathione reductase (TGR), Q962Y6 | purified TGR, DTNB reduction, TNB absorbance 405 nm; further: nearly all actives have a fitted effect of over 60% in size
#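 First, TGR (20 nM dispensed) and NADPH were mixed with compound. Second, a 15 min room-temperature incubation followed. Third, further NADPH and then DTNB were added to start the reaction. Finally, TNB absorbance was monitored kinetically.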
# TbPYK inhibitor: qHTS of Trypanosoma Brucei Inhibitors. pyruvate kinase (Trypanosoma brucei), Q57TT1. TbPYK enzyme, Kinase-Glo Plus ATP luminescence, 45 min. Potency, µM (titrated, usually from 76.8 µM), actives largely listed as inhibitors. 0.12% of 410,000 active. AID 624173, 2012; further: nearly all actives have a fitted effect of over 50% in size
#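 Assay buffer: 50 mM TEA pH 7.2, 100 mM KCl, 10 mM MgCl2, 0.05% BSA, 0.01% Tween-20. Pyruvate kinase from T. brucei plus substrate met compound, then ADP (130 uM final). Luminescence was read post 45 min RT.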
# Shiga inhibitor: A qHTS for Small Molecule Inhibitors of Shiga Toxin; inhibition, % at 38.7 µM; Vero cells, Shiga toxin protein synthesis inhibition reporter; 9.2% of 290,000 active; AID 2315, 2010; in the data active means inhibition mostly above about 28%, no sharp cut-off; inactive means mostly below about 43%
# Giardia FBPA inh: qHTS Assay for Inhibitors of Fructose-1,6-bisphosphate Aldolase from Giardia Lamblia | A8B2U2 | purified Giardia FBPA | Potency, µM (doses to about 59.6 µM), actives largely listed as inhibitors | 0.71% of 290,000 active; further: nearly all actives have a fitted effect of over 55% in size
# Target sequence (A8B2U2 whole entry, looked up): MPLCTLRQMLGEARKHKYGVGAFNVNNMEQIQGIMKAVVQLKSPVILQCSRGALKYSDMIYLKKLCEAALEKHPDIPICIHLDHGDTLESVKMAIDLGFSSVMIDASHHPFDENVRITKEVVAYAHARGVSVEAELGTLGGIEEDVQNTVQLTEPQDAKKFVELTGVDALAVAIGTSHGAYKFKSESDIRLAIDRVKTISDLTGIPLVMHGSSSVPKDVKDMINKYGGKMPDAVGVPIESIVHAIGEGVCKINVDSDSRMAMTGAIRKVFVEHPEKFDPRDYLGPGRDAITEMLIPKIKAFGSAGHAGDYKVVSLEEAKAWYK
#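 Giardia FBPA (40 nM reagent) was preincubated 10 min at RT with compound (up to 57.5 uM final), then substrate plus GAPDH/TPI/NAD/arsenate coupling system with diaphorase/resazurin was added; resorufin fluorescence (525/598 nm) was read after 20 min.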
# A number is an active result; – = inactive; ? = inconclusive; · = no result shown; [ ] = another dose, or the depositor's remark. Unless noted, the call rests on the fitted dose curve; in most records, active means well fitted curve in the direction sought with a large enough effect; inconclusive means small, poorly fitted or top-dose-only effect, or another doubt; inactive means no such curve, though single readings can be large; an effect the other way counts as inactive or inconclusive.
SMILES,LmPK inhibitor,CHX counter,Sm TGR block,TbPYK inhibitor,Shiga inhibitor,Giardia FBPA inh
CCCn1c(NC(=O)c2ccc(Br)cc2)nc2ccccc21,–,–,–,–,–,?
CC(/C=N/NC(=O)Cc1cccs1)=C\c1ccccc1,–,60,–,–,42,–
CC(C)Oc1ccccc1OC1(C)CCN(Cc2ccc(OC(F)(F)F)cc2)C1 (stereo not drawn),·,·,·,–,·,·
CC(=O)c1ccc(NC(=O)CCc2c(C)nn(-c3ccc(N4CCCCC4)nn3)c2C)cc1,·,·,–,–,·,·
COC(=O)c1ccc(NC(=O)C(=O)N2CCCC2)cc1,–,–,–,–,76,–
CCc1cccc(C)c1NS(=O)(=O)c1ccc2c(c1)NC(=O)C(C)C(=O)N2 (stereo not drawn),·,·,–,–[15.4 µM],·,·
COc1ccc(C(=O)N[C@H](C(=O)Nc2ccc(OC)nc2)C(C)C)cc1,–,15.1,–,–,–,–
O=[N+]([O-])c1cccc(/C=C2\CCC(/C=N/Nc3ccc4ccccc4n3)=C2N2CCOCC2)c1,–,17,–,–,–,–
O=S(=O)(CCN1CCCCC1)CCS(=O)(=O)CCN1CCCCC1,·,·,·,–,·,·
O=C(Cc1ccccc1)N/N=C/c1cccc([N+](=O)[O-])c1,–,9.6,–,–,–,–
CCOCc1nnc(NC(=O)c2cccc(OC)c2)s1,–,25,·,–,57,–
COC(=O)[C@@H]1[C@@H](C)N(CCc2cc(OC)c(OC)c(OC)c2)C(=O)N[C@H]1c1ccccc1,–[11.5 µM],·,·,·,·,–[12.9 µM]
CCOC(=O)c1cc2c(nc1N)CC(C)(CC)OC2 (stereo not drawn),–,49,–,–,116,–
CCN(CC)S(=O)(=O)c1ccc(N2CCOCC2)c(NC(=O)c2ccc(=O)[nH]c2)c1,·,·,·,–,·,·
CN1C(=O)C(Cc2c[nH]c3ccccc23)NC1=S (stereo not drawn),·,30,·,·,47,–
CC(=O)N1CCc2cc(S(=O)(=O)CCC(=O)N3CCN(c4ccccn4)CC3)ccc21,–,–,–,–,–,–
Cc1cc(/C=C2\SC(=O)N(C)C2=O)c(C)n1-c1ccc(S(N)(=O)=O)cc1,–,22,–,–,–,–
O=C(CC(CC(=O)c1ccccc1)c1ccccc1)c1ccccc1,–,–,–,–,–,–
O=C(Nc1ccc2ccccc2c1)c1cnccn1,–,28.9,–,–,84.8,–
CCc1ccc(-c2cnc3ccccc3n2)cc1NC(=O)CNC(=O)c1ccccc1,–,37.0,–,–,105.2,–
CCCn1nnc(NC(=O)/C=C/c2ccccc2)n1,–,17,–,–,–,–
CC(=O)Nc1cccc(NC(=O)CCc2ccccc2)c1,–,–,–,–,138,–
NC(=O)C1CCN(CCS(=O)(=O)c2ccc(Cl)cc2)CC1,–,–,45µM,–,–,–
Cc1ccc(-n2nc(C)c3c2OC(N)=C(C#N)C3c2ccncc2)cc1 (stereo not drawn),–,–,–,–,–,–
CN=C1NN=C(c2cc(C)n(-c3ccc(Cl)cc3)c2C)CS1,–,58.9,–,–,136.5,–
SMILES,LmPK inhibitor,CHX counter,Sm TGR block,TbPYK inhibitor,Shiga inhibitor,Giardia FBPA inh
OCC[C@@H]1C[C@H](O)[C@@H](O)[C@]2(CCc3ccccc3O2)O1,–,–,–,–,–,–
Cc1cn([C@@H]2C[C@H](N=[N+]=N)[C@H](CO)O2)c(=O)[nH]c1=O,·,·,·,·,·,–
CCOc1ccc(NC(=O)C2CCC(CNS(=O)(=O)c3ccc4c(c3)CCCC(=O)N4)CC2)cc1 (stereo not drawn),·,·,–,–,·,·
CN1C(=O)NC(c2ccccc2)C2=C1CN(CCc1ccccc1)C2=O (stereo not drawn),–,–,?,–,–,–
Fc1cccc(F)c1-c1nc(-c2ccncc2)no1,–,47.6,–,–,85.6,–
O=C(N/N=C/c1ccc(Br)s1)Nc1ccccc1,–,46,–,–,–,–
COc1ccc(CCC(=O)N2CCc3ccccc32)cc1,–,41,–,–,133,–
Cc1nc2sc(C(=O)Nc3ccccc3)c(N)c2c(C)c1[N+](=O)[O-],–,50,?,–,91,–
CC(=O)N1N=C(c2ccc(Cl)cc2)CC1c1ccco1 (stereo not drawn),–,–,–,–,–,–
Cc1ccc2cc3cc(C(=O)NC4CCCCC4)oc3nc2c1,–,–,–,–,–,·
CC(C)=CCCC1=CC[C@H](C(=O)O)[C@H](C(=O)O)C1,·,·,·,·,·,–
CC(=O)Nc1c(-c2ccccc2)nc2ncccn12,–,–,–,–,–,–
CN1CCN(Cc2c(C(=O)N/N=C/c3cccc(Br)c3)nnn2-c2nonc2N)CC1,–,–,–,–,–,–
COc1cc(C(=O)Nc2ccc3oc(-c4ccc(C)c(Br)c4)nc3c2)cc(OC)c1OC,·,·,–,–,·,·
Cc1ccc(Cl)cc1Nc1nn2c(=O)c3ccc(C(=O)NC4CCCCC4)cc3nc2s1,·,·,–,–,·,·
O=C(COC(=O)Cc1n[nH]c(=O)c2ccccc12)NNC(=O)c1ccc(Cl)cc1,·,·,–,–,·,·
COC(=O)c1ccc2c(CCO)c[nH]c2c1,–,25,–,–,37,–
O=C(Cc1cccc(Cl)c1)Nc1ccc(Br)cc1,–,17,–,–,–,–
N#CCN1CCN(CC(=O)c2ccc(Br)cc2)CC1,–,–,11µM,–,–,–
N#C/C(=C/c1ccc(N2CCOCC2)o1)C(=O)Nc1ccccc1,–,35.8,·,–,75.7,–
O=c1c2ccccc2nc2n1CCS2,–,–,–,–,–,–
COc1ccccc1NC(=O)C1=C(C)Nc2nc(SCc3ccccc3F)nn2C1c1cccs1 (stereo not drawn),·,·,–,–,·,·
O=C(Cc1cccs1)N/N=C/C(Br)=C/c1ccccc1,–,51,–,–,77,–
COc1ccc(C(=O)N[C@H](C(=O)Nc2nc3c(s2)CCCC3)C(C)C)cc1,–,58.8,–,–,78.7,–
COc1ccccc1NC(=O)Nc1nc(C(C)(C)C)cs1,–,21,–,–,–,–
C[C@H]1CNC(=O)c2c(C(=O)NC3CCN(C(=O)OC(C)(C)C)CC3)ncn21,·,·,·,–,·,·
CC(=O)Nc1ccc(NC(=O)c2ccc3c(c2)CCN3S(=O)(=O)c2ccc(Cl)cc2)cc1,·,·,–,–,·,·
CN(C)c1ccc(/C=C2/SC(=O)N(CCN=C3NS(=O)(=O)c4ccccc43)C2=O)cc1,–,28.9,–,–,63.0,–
O=C(CSc1nc(-c2ccc(F)cc2)[nH]c1-c1ccccc1)NCC1CCCO1 (stereo not drawn),·,·,–,–,·,·
